Source: PubChem BioAssay (NCI)
The panel holds about 83,000 compounds, 20% with a hit somewhere; the sample as a whole holds those more often.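 Plates (96-well) were seeded with cells, treated with compound at one concentration, and incubated for 48 hours before percent growth was determined.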 Unmarked numbers belong to inactive results. Calls of active or inactive are those of the source. How the source made its calls: active means growth percent below 10; inactive means the rest.

Columns and labels:
Assay in all cases: NCI-60 one-dose screen, 48 h (100 = growth as untreated, 0 = no growth, -100 = all killed)
Details in all cases: 10 µM unless noted
SR leukemia = system: SR leukemia
RPMI-8226 leukemia = system: RPMI-8226 leukemia
OVCAR-8 ovarian = system: OVCAR-8 ovarian
OVCAR-4 ovarian = system: OVCAR-4 ovarian
SK-OV-3 ovarian = system: SK-OV-3 ovarian
IGROV1 ovarian = system: IGROV1 ovarian
OVCAR-3 ovarian = system: OVCAR-3 ovarian
HS 578T breast = system: HS 578T breast
NCI/ADR-RES ovarian = system: NCI/ADR-RES ovarian
OVCAR-5 ovarian = system: OVCAR-5 ovarian

| SMILES | growth (SR leukemia) | growth (RPMI-8226 leukemia) | growth (OVCAR-8 ovarian) | growth (OVCAR-4 ovarian) | growth (SK-OV-3 ovarian) | growth (IGROV1 ovarian) | growth (OVCAR-3 ovarian) | growth (HS 578T breast) | growth (NCI/ADR-RES ovarian) | growth (OVCAR-5 ovarian) |
| --- | --- | --- | --- | --- | --- | --- | --- | --- | --- | --- |
| O=C1CNCCN1 | 102% | 98.9% | 103% | 108% | 112% | 99.7% | 109% | 100% | 106% |  |
| COc1ccc(/C=C/C(=O)c2ccc([N+](=O)[O-])cc2)cc1 | 85.4% | 78.9% | 105% |  | 103% |  | 113% | 106% | 106% | 111% |
| Cc1csc(Nc2nc(-c3cccc(Br)c3)nc(C(Cl)(Cl)Cl)n2)n1 | 67.7% | 35.8% | 75.6% | 76.8% | 76.1% | 91.9% | 14.9% | 59.6% |  |  |
| CC/C=C\C[C@H]1CC=C2C(=O)C=C[C@@H]2CC=CCCCC(=O)O[C@@H](CCCCC)CC=C2C(=O)C=C[C@@H]2CC=CCCCC(=O)O[C@@H](CCCCC)CC=C2C(=O)C=C[C@@H]2CC=CCCCC(=O)O[C@@H](CCCCC)CC=C2C(=O)C=C[C@@H]2CC=CCCCC(=O)O1 | 2.79% [7.9 µM] (active) | 0.23% [7.9 µM] (active) | -21.9% [7.9 µM] (active) | 21.6% [7.9 µM] | 73.4% [7.9 µM] | 8.16% [7.9 µM] (active) | -14% [7.9 µM] (active) | 41.9% [7.9 µM] |  |  |
| Cc1cccc(C)c1NC(=O)CSC(=S)N1CCN(CCOCCO)CC1 | 102% | 108% | 106% | 102% | 110% | 96.5% | 102% | 104% | 99.5% |  |
| COC(=O)c1cc(=O)nc(N/N=C/c2ccc(C)cc2)s1 | 94.8% | 89.9% | 105% | 96.9% | 110% | 105% | 120% | 110% | 106% |  |
| COc1ccc(C(=O)/C=C/c2cc(-c3cc(OC)c(OC)c(OC)c3)n[nH]2)cc1OC | -15.6% (active) | -36% (active) | -4.15% (active) | 13.3% | 51.6% | -5.47% (active) | -55.3% (active) | 57.1% | 15% |  |
| CCCCC[C@H]1CC=C2C(=O)C(Cl)=C[C@@H]2CC=CCCCC(=O)O[C@@H](CCCCC)CC=C2C(=O)C(Cl)=C[C@@H]2CC=CCCCC(=O)O[C@@H](CCCCC)CC=C2C(=O)C(Cl)=C[C@@H]2CC=CCCCC(=O)O1 | 6.25% [8 µM] (active) | 2.73% [8 µM] (active) | -17.1% [8 µM] (active) | 59.9% [8 µM] | 120% [8 µM] | 36% [8 µM] | 17.3% [8 µM] | 78% [8 µM] | 96.2% [8 µM] |  |
| CCCCCCCC(=O)SCC/C=C/[C@@H]1CC(=O)NCc2cccc(n2)CN(Cc2ccc3ccccc3c2)CC(=O)N[C@@H](C(C)C)C(=O)O1 | 3.23% (active) | 32.6% | 22.7% | 66.3% | 24.5% | 53.2% | 47.3% | 34.9% | 30.8% |  |
| COc1ccc(-c2nc(Nc3ccc(-c4nc5ccccc5[nH]4)cc3)nc(N3CCOCC3)n2)cc1 | 6.01% (active) | -13.8% (active) | 39.2% | 59.8% | 19.6% | 33.7% | 5.15% (active) | -11.9% (active) |  |  |
| Cn1c(=O)c2c(ncn2CCC(=O)Nc2ccc(F)cc2)n(C)c1=O | 105% | 97.2% | 108% | 111% | 85% | 112% | 107% | 103% | 106% |  |
| CC/C(=N/NC(N)=O)c1ccccc1 | 110% | 97.8% | 103% | 120% | 116% | 108% | 109% | 104% | 104% |  |
| COCCNC1=C(Cl)C(=O)c2ccccc2C1=O | 105% | 90.4% | 89.5% | 93.6% | 116% | 126% | 116% | 105% |  |  |
| Cc1ccc(S(=O)(=O)Nc2ccc(-c3cc(-c4cccc(F)c4)c(C#N)c(=O)[nH]3)cc2)cc1 | 54.9% | 19.4% | 80.1% | 67% | 99.7% | 73.1% | 82.6% | 89.7% | 90.7% |  |
